Screening results from PubChem.
PLCb3 inh – human PLC-beta3 inhibitors, primary screen, biochemical, fluorescence. AID 720704, 2013. 370,000 compounds, 0.18% hits. inhibition, % at 12.2 µM. Purified PLC-beta3, fluorogenic substrate. 1-phosphatidylinositol 4,5-bisphosphate phosphodiesterase beta-3 (Homo sapiens), Q01970;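 also: 0% = median of compound wells on plate and 100% = full blocker control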
GC-B act – human GC-B receptor activators, primary screen, HEK293 GC-B cells, cGMP TR-FRET, EC30 CNP; activation, % at 10 µM; 0% at EC30 CNP, 100% saturating CNP; 370,000 compounds, 0.11% hits; Atrial natriuretic peptide receptor 2 (Homo sapiens), P20594;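 active = activation at 10 µM reaching about 35% in either raw or pattern-adjusted values, limit read from the data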
NPR1 activator – GC-A stimulated cGMP production enhancers – HEK293 GC-A cells, cGMP TR-FRET, EC30 ANP, primary screen | 0% at EC30 ANP, 100% saturating ANP | Atrial natriuretic peptide receptor 1 (Homo sapiens), P16066 | activation, % at 10 µM | 370,000 compounds, 0.14% hits | AID 1671463, 2021; in the data active = activation above about 40%
PLC-gamma1 inh – PLC-gamma1 enzyme inhibitors, primary screen, biochemical, fluorescence, purified enzyme; inhibition, % at 12.2 µM; 370,000 compounds, 0.84% hits; fluorogenic substrate; in the data active = inhibition above about 9.5%
PLCgamma1 ctr – PLC-gamma1 enzyme inhibitors, counter-screen for PLC-beta3 inhibitor project, biochemical, fluorescence; 3,300 compounds, 3.1% hits; AID 743258, 2014; shares compounds with PLC-gamma1 inh; purified PLC-gamma1, fluorogenic substrate; inhibition, % at 12.3 µM; in the data active = inhibition above about 9.5%
PLCb3 confirm – PLC-beta3 inhibitor confirmation, biochemical, fluorescence, purified enzyme; inhibition, % at 12.3 µM; fluorogenic substrate fluorescence; shares compounds with PLC-gamma1 inh; 3,300 compounds, 1% hits
* hit, by the source's call. This is a sample that favours compounds with a hit; in the whole collection about 1.2% have one here. Rule as the data show it, unless noted: active = inhibition above about 11%; inactive = the rest.

How did CC1(C)CC2(CC(C)(C(=O)CSc3nc4ccccc4s3)OC2=O)C(=O)O1 (stereo not drawn) do in these assays?
PLCb3 inh: 11*; GC-B act: 2; NPR1 activator: 7; PLC-gamma1 inh: 16*; PLCgamma1 ctr: -3; PLCb3 confirm: -1

Results for O=C(NC1CCCN(Cc2ccc(Cl)cc2)C1)c1ccnc(Cl)c1 (stereo not drawn) ?
PLCb3 inh: -13; GC-B act: 1; NPR1 activator: -6; PLC-gamma1 inh: 11*; PLCgamma1 ctr: -8; PLCb3 confirm: -2

Results for COc1ccc(C)cc1NC(=O)CNC(=O)[C@@H]1Cc2ccccc2CN1 ?
PLCb3 inh: -2; GC-B act: -5; NPR1 activator: -1; PLC-gamma1 inh: 2

What do the screens show for `Cc1ccc(N2CC(C(=O)Nc3ccc(S(=O)(=O)N4CCCC4)cc3)CC2=O)cc1` (stereo not drawn)?
PLCb3 inh: 2; GC-B act: -3; NPR1 activator: 0; PLC-gamma1 inh: 15*; PLCgamma1 ctr: -1; PLCb3 confirm: 0

Results for Cc1nc(SCC(O)CCl)c([N+](=O)[O-])[nH]1 (stereo not drawn) ?
PLCb3 inh: 13*; GC-B act: -1; NPR1 activator: -8; PLC-gamma1 inh: 11*; PLCgamma1 ctr: 0; PLCb3 confirm: 2

What do the screens show for `COc1ccc(-c2nn(-c3ccccc3)cc2C2CC(c3cccs3)=NN2C(=O)CCC(=O)O)cc1` (stereo not drawn)?
PLCb3 inh: -3; GC-B act: -6; NPR1 activator: -2; PLC-gamma1 inh: 2

Results for COc1ccc(Nc2cc(Nc3ccccc3)ncn2)cc1 ?
PLCb3 inh: -1; GC-B act: -2; NPR1 activator: -3; PLC-gamma1 inh: 1

How did COCC(=O)N1CCCC(CNS(=O)(=O)c2ccc(OC)cc2)C1 (stereo not drawn) do in these assays?
PLCb3 inh: 5; GC-B act: 8; NPR1 activator: 0; PLC-gamma1 inh: 14*; PLCgamma1 ctr: -5; PLCb3 confirm: -6

How did CCOC(=O)c1ccc(NC(=O)CSCC(=O)OCC(=O)c2ccccc2)cc1 do in these assays?
PLCb3 inh: 1; GC-B act: -3; NPR1 activator: 3; PLC-gamma1 inh: -2

What do the screens show for `COc1ccc(NS(=O)(=O)c2cccc(C(=O)NCC3(N(C)C)CCCCC3)c2)cc1`?
PLCb3 inh: 1; GC-B act: -9; NPR1 activator: -16; PLC-gamma1 inh: 0

How did COc1ccc(Cc2nnc(NC(=O)C3CC(=O)N(c4ccc(OC)cc4)C3)s2)cc1 (stereo not drawn) do in these assays?
PLCb3 inh: -11; GC-B act: 6; NPR1 activator: -1; PLC-gamma1 inh: 0

How did NC(Cc1ccc(C(F)(F)F)cc1)c1csc(NC(=O)NCCc2ccccc2)n1 (stereo not drawn) do in these assays?
PLCb3 inh: -3; GC-B act: -5; NPR1 activator: -10; PLC-gamma1 inh: 12*; PLCgamma1 ctr: -7; PLCb3 confirm: 1

How did CCOCCCNC(=O)/C(C#N)=C/c1cc(C)c(O)c(C)c1 do in these assays?
PLCb3 inh: -4; GC-B act: 2; NPR1 activator: -4; PLC-gamma1 inh: 0

Results for N#Cc1c(N)n(-c2ccc(C(=O)O)cc2)c2nc3ccccc3nc12 ?
PLCb3 inh: inactive; GC-B act: -4; NPR1 activator: 2; PLC-gamma1 inh: inactive

What do the screens show for `C=CCN(CC=C)C(=O)c1ccc2nc(Cc3ccc(OC)c(OC)c3)oc2c1`?
PLCb3 inh: -9; GC-B act: 5; NPR1 activator: -1; PLC-gamma1 inh: -4

How did O=C(Cn1c(=O)oc2cc(S(=O)(=O)N3CCc4ccccc43)ccc21)NC1CCCC1 do in these assays?
PLCb3 inh: 2; GC-B act: 1; NPR1 activator: -1; PLC-gamma1 inh: 0

How did O=C(CCN1CCN(c2ccccc2F)CC1)Nc1ccccc1F do in these assays?
PLCb3 inh: 6; GC-B act: 1; NPR1 activator: 1; PLC-gamma1 inh: 11*; PLCgamma1 ctr: -3; PLCb3 confirm: -1

What do the screens show for `CC(=O)N1CCSc2ccc(S(=O)(=O)NCCc3cccc(C)c3)cc21`?
PLCb3 inh: -3; GC-B act: -9; NPR1 activator: 1; PLC-gamma1 inh: 16*; PLCgamma1 ctr: -1; PLCb3 confirm: -1

How did C=C(C)Cn1c(SCC(=O)NN=Cc2c(O)ccc3ccccc23)nnc1-c1ccc(Br)cc1 do in these assays?
PLCb3 inh: -9; GC-B act: -9; NPR1 activator: -2; PLC-gamma1 inh: -5

How did CN(C)CCCN(CCCN(C)C)C(=S)Nc1ccc(S(=O)(=O)N2CCOCC2)cc1 do in these assays?
PLCb3 inh: -4; GC-B act: 0; NPR1 activator: 4; PLC-gamma1 inh: 11*; PLCgamma1 ctr: 1; PLCb3 confirm: -6

Results for Cc1cc(C)c(OCC(=O)N(Cc2ccccc2)C2CCS(=O)(=O)C2)c(C)c1 (stereo not drawn) ?
PLCb3 inh: -17; GC-B act: -17; NPR1 activator: -36; PLC-gamma1 inh: 0

What do the screens show for `COc1cccc(Cn2c3ccc(NC(=O)Cc4cc(OC)ccc4OC)cc3c(=O)n2C)c1`?
PLCb3 inh: -294; GC-B act: -1; NPR1 activator: 0; PLC-gamma1 inh: -226

Results for N#CCC(=O)Nc1ccc(C(=O)OCC(=O)NNC(=O)c2cccs2)cc1 ?
PLCb3 inh: -7; GC-B act: 1; NPR1 activator: 0; PLC-gamma1 inh: -5

What do the screens show for `CC(C)(C)C1CCC(=O)N(CCSc2ccccc2)CC1` (stereo not drawn)?
PLCb3 inh: 6; GC-B act: -1; NPR1 activator: 1; PLC-gamma1 inh: 13*; PLCgamma1 ctr: -6; PLCb3 confirm: 0

How did N#Cc1ccc(S(=O)(=O)N2CCN(CC(=O)Nc3ccccc3C(=O)NC3CC3)CC2)cc1 do in these assays?
PLCb3 inh: 2; GC-B act: -1; NPR1 activator: 1; PLC-gamma1 inh: 9.7*; PLCgamma1 ctr: 7; PLCb3 confirm: 3

What do the screens show for `CNS(=O)(=O)c1cc(C(=O)O)ccc1OC`?
PLCb3 inh: 1; GC-B act: 2; NPR1 activator: 0; PLC-gamma1 inh: 2

How did COc1ccc(NC(=O)COC(=O)Cc2c(F)cccc2Cl)cc1 do in these assays?
PLCb3 inh: 4; GC-B act: -2; NPR1 activator: 4; PLC-gamma1 inh: 2

Results for Cc1ccc(CCN2CC(C(=O)NCc3cccnc3)CC2=O)cc1 (stereo not drawn) ?
PLCb3 inh: 7; GC-B act: 2; NPR1 activator: -7; PLC-gamma1 inh: 12*; PLCgamma1 ctr: -2; PLCb3 confirm: -1
